Calls of active or inactive are those of the source. Unless noted, calls follow the shape of the dose curve; as a rule, active = well fitted curve in the direction sought with a large enough effect in the repeat runs; inconclusive = weak or mixed curves; inactive = no such curve, though single readings can be large; an effect the other way counts as inactive or inconclusive.
Experiments:
[1] = test system: thyroid hormone receptor (rat, GH3 cells); assay: qHTS assay to identify small molecule agonists of the thyroid receptor (TR) signaling pathway (AID 743066; calls by dose curve)
[2] = target: Estrogen receptor (Homo sapiens) (UniProt P03372); assay: qHTS assay to identify small molecule agonists of the estrogen receptor alpha (ER-alpha) signaling pathway using the BG1 cell line (AID 743079); also: nearly all actives have a fitted effect of over 20% in size; also: potency is read from the fitted curve at half-maximal effect
Chain of Estrogen receptor (Homo sapiens) (P03372 whole entry, looked up): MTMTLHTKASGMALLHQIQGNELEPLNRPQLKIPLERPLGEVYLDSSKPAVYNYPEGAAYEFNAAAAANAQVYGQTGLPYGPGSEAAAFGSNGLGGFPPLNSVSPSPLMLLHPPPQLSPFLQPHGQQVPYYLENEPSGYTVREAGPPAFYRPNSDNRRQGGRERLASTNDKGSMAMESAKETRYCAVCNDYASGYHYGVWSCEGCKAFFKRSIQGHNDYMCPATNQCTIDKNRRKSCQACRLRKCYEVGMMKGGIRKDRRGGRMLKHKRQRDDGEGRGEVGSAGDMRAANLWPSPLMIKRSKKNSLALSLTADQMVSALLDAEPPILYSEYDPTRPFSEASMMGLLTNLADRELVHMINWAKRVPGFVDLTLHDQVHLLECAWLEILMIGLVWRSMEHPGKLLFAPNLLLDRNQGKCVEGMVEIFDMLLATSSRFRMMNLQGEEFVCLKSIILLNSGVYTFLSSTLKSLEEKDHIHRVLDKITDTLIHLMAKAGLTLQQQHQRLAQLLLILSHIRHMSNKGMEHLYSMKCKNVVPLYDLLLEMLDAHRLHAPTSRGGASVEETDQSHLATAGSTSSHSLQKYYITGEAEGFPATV

Aromatase (Homo sapiens) = Aromatase (Homo sapiens) (UniProt P11511); assay: qHTS assay to identify aromatase inhibitors (AID 743083); also: nearly all actives have a fitted effect of over 55% in size; also: potency is read from the fitted curve at half-maximal effect
Chain of Aromatase (Homo sapiens) (P11511 whole entry, looked up): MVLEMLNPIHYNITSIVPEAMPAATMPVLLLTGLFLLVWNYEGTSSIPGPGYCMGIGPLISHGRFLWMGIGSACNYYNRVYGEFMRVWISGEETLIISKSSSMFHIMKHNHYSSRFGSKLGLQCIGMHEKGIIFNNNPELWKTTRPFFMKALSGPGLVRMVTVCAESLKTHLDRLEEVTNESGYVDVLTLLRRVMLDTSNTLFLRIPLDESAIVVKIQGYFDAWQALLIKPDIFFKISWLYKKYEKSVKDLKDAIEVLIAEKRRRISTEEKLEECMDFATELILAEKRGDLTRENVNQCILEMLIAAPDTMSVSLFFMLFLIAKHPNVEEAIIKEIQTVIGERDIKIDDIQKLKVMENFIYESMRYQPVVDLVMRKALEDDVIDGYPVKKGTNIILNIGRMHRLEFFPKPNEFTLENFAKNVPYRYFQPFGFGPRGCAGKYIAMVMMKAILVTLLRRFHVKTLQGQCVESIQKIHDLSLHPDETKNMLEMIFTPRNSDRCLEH

[3] = qHTS assay to identify aromatase inhibitors - cell viability counter screen (AID 743084);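 also: cells stimulated with testosterone during compound exposure; nearly all actives have a fitted effect of over 55% in size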; also: potency is read from the fitted curve at half-maximal effect
[4] = target: Aryl hydrocarbon receptor (Homo sapiens) (UniProt P35869); assay: qHTS assay to identify small molecule that activate the aryl hydrocarbon receptor (AhR) signaling pathway (AID 743085); also: nearly all actives have a fitted effect of over 15% in size; also: potency is read from the fitted curve at half-maximal effect;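 as to activation: HG2L7.5c1 human HepG2 liver cells with stably integrated DRE-driven firefly reporter; series mostly up to about 70 µM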
Chain of Aryl hydrocarbon receptor (Homo sapiens) (P35869 whole entry, looked up): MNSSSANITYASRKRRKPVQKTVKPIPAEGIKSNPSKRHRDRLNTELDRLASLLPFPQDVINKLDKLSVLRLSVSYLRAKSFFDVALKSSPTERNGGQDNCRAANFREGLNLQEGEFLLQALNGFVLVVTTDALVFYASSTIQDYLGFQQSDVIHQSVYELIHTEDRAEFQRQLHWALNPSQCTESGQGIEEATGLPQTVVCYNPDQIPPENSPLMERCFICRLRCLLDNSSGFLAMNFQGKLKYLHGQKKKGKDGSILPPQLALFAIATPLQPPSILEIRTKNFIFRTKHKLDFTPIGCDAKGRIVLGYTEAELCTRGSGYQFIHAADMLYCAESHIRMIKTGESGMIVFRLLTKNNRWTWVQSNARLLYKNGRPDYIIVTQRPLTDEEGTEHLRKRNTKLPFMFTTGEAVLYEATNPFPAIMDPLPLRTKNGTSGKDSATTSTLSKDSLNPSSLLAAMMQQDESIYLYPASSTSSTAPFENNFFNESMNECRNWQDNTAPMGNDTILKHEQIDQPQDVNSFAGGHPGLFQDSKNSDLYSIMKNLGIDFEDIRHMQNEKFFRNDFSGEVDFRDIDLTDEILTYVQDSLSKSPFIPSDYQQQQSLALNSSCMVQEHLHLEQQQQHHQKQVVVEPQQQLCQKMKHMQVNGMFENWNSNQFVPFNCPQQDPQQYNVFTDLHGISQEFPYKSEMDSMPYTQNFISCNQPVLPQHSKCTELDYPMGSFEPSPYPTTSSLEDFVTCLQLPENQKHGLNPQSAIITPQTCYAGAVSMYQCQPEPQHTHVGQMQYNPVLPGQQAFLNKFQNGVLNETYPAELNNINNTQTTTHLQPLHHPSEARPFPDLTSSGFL
Outline: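 Stably transfected human liver carcinoma cells (HG2L7.5c1; 20 DRE-firefly luciferase) were incubated 5 h, dosed, and kept 24 h at 37C. Agonism was scored from increased luciferase luminescence.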

[5] = qHTS assay to identify small molecule that activate the aryl hydrocarbon receptor (AhR) signaling pathway - cell viability counter screen (AID 743086); also: nearly all actives have a fitted effect of over 45% in size; also: potency is read from the fitted curve at half-maximal effect
Outline: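 Cytotoxicity counter screen: CellTiter-Fluor signal (30 min, 37 C) in 4000 HepG2 cells/well carrying the DRE-luciferase reporter, following 24 h compound exposure at 37 C.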

[6] = qHTS assay for small molecule agonists of the antioxidant response element (ARE) signaling pathway (AID 743202; active = well fitted activation curve with a large enough effect in the signal ratio in the repeat runs, not every such curve was filed as active; inconclusive = weak or mixed curves, or effect the other way; inactive = no such curve, though single readings can be large or run the other way; the % refers to the signal ratio; also: potency is read from the fitted curve at half-maximal effect)
Outline: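 After 16 hours of compound treatment at 37 C, HepG2 cells with a stably integrated ARE-driven beta-lactamase reporter were loaded 2 hours at room temperature with LiveBLAzer B/G FRET substrate and fluorescence intensity measured.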

[7] = qHTS assay for small molecule activators of the heat shock response signaling pathway - cell viability counter screen (AID 743209); also: nearly all actives have a fitted effect of over 50% in size; also: potency is read from the fitted curve at half-maximal effect
Outline: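 Viability of HSE-bla HeLa cells is measured with CellTiter-Glo in the wells already used for the reporter read. Compound exposure lasts 5 h at 37 C, and luminescence is read after 30 min at room temperature.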

[8] = qHTS assay to identify small molecule antagonists of the estrogen receptor alpha (ER-alpha) signaling pathway - cell viability counter screen (AID 743074; calls by dose curve;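 also: HEK293 cells carrying ER-alpha-UAS-bla reporter stimulated with 17beta-estradiol; nearly all actives have a fitted effect of over 45% in size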; also: potency is read from the fitted curve at half-maximal effect)
[9] = qHTS assay to identify small molecule antagonists of the estrogen receptor alpha (ER-alpha) signaling pathway using the BG1 cell line - cell viability counter screen (AID 743081);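 also: compound given together with 17beta-estradiol as the ER stimulus; nearly all actives have a fitted effect of over 45% in size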; also: potency is read from the fitted curve at half-maximal effect
[10] = qHTS assay to identify small molecule antagonists of the peroxisome proliferator-activated receptor gamma (PPARg) signaling pathway - cell viability counter screen (AID 743194); settings: Potency: co-treated with 50 nM rosiglitazone unless noted; also: nearly all actives have a fitted effect of over 55% in size; also: potency is read from the fitted curve at half-maximal effect
Outline: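 Viability was measured as CellTiter-Glo luminescence in GeneBLAzer PPARg UAS-bla HEK293H cells. These cells had been exposed 17 h at 37 C to compounds together with rosiglitazone at 50 nM final, with the beta-lactamase readout taken in the same wells.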

[11] = qHTS assay to identify small molecule agonists of the peroxisome proliferator-activated receptor delta (PPARd) signaling pathway - cell viability counter screen (AID 743211); also: nearly all actives have a fitted effect of over 55% in size; also: potency is read from the fitted curve at half-maximal effect
Outline: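 In the same wells used for beta-lactamase reporter measurement, cytotoxicity is scored by CellTiter-Glo. HEK293H PPARd-bla cells receive compound for 17 h at 37C following a 5 h settling period.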

[12] = target: Estrogen receptor (Homo sapiens) (UniProt P03372); assay: qHTS assay to identify small molecule agonists of the estrogen receptor alpha (ER-alpha) signaling pathway (AID 743075; calls by dose curve;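 also: HEK293 GripTite cells with ER-alpha and UAS-driven beta-lactamase reporter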; also: potency is read from the fitted curve at half-maximal effect)
[13] = qHTS assay for small molecule agonists of the antioxidant response element (ARE) signaling pathway - cell viability counter screen (AID 743203; calls by dose curve; also: nearly all actives have a fitted effect of over 55% in size; also: potency is read from the fitted curve at half-maximal effect)
Outline: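 Viability counter screen: stably transfected ARE-bla HepG2 line, 16 hrs compound exposure at 37C/5% CO2, ATP-based CellTiter-Glo luminescence measured in the reporter wells.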

[14] = target: Estrogen receptor (Homo sapiens) (UniProt P03372); assay: qHTS assay to identify small molecule antagonists of the estrogen receptor alpha (ER-alpha) signaling pathway (AID 743069; active = well fitted curve in the direction sought with a large enough effect in the signal ratio in the repeat runs, not every such curve was filed as active; inconclusive = weak or mixed curves, or effect the other way; inactive = no such curve, though single readings can be large or run the other way; the % refers to the signal ratio; also: potency is read from the fitted curve at half-maximal effect)
Outline: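 Antagonist mode: compounds in DMSO were co-added with 17beta-estradiol to ER-alpha-bla HEK293 cells (2% charcoal-stripped serum) and left 18 h at 37C. Reporter inhibition was measured as FRET fluorescence after 2 h LiveBLAzer substrate at room temperature.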

[15] = qHTS assay to identify small molecule antagonists of the estrogen receptor alpha (ER-alpha) signaling pathway using the BG1 cell line (AID 743080; calls by dose curve;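 also: BG1 cells stimulated with 17beta-estradiol alongside compound; nearly all actives have a fitted effect of over 25% in size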; also: potency is read from the fitted curve at half-maximal effect)
Outline: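 Endogenous full-length ER-alpha in BG1-Luc-4E2 cells drives a stably integrated 4×ERE luciferase gene; compounds were tested against 17beta-estradiol over 21.5 h, with luminescence and multiplexed viability fluorescence recorded.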

[16] = qHTS assay for small molecule activators of the heat shock response signaling pathway (AID 743210; active = well fitted activation curve with a large enough effect in the signal ratio in the repeat runs, with a control signal flat, not every such curve was filed as active; inconclusive = weak or mixed curves; the % refers to the signal ratio; also: series mostly up to about 63 µM)
Outline: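 Compound exposure lasted 5 h at 37 C in HeLa cells carrying a heat-shock-element-driven beta-lactamase reporter. Read-out: fluorescence intensity after 2.5 h room-temperature loading with LiveBLAzer B/G FRET substrate.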

[17] = target: Peroxisome proliferator-activated receptor gamma (Homo sapiens) (UniProt P37231); assay: qHTS assay to identify small molecule agonists of the peroxisome proliferator-activated receptor gamma (PPARg) signaling pathway (AID 743094; active = well fitted activation curve with a large enough effect in the signal ratio in the repeat runs, not every such curve was filed as active; inconclusive = weak or mixed curves, or effect the other way; inactive = no such curve, though single readings can be large or run the other way; the % refers to the signal ratio)
Chain of Peroxisome proliferator-activated receptor gamma (Homo sapiens) (P37231 whole entry, looked up): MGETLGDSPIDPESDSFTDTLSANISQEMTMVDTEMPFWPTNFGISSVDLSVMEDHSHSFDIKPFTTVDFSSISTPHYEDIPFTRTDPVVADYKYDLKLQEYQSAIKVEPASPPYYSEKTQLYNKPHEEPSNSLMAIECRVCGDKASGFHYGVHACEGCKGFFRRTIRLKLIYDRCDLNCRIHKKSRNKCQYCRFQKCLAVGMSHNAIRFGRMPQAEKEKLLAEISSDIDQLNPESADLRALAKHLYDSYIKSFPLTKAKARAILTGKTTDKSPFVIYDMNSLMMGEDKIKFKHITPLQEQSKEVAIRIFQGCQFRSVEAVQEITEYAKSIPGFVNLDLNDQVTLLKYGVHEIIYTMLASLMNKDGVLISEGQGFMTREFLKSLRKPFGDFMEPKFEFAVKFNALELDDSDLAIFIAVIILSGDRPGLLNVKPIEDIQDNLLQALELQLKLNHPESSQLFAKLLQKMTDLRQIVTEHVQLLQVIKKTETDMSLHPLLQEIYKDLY
Outline: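 Reporter activation was scored by fluorescence of cleaved LiveBLAzer B/G substrate (1 h, room temperature) in PPARg-bla HEK293H cells previously treated 17 h at 37C with DMSO-dissolved compounds.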

[18] = target: Peroxisome proliferator-activated receptor gamma (Homo sapiens) (UniProt P37231); assay: qHTS assay to identify small molecule antagonists of the peroxisome proliferator-activated receptor gamma (PPARg) signaling pathway (AID 743191; calls by dose curve; also: series mostly up to about 63 µM; nearly all actives have a fitted effect of over 30% in size)
Outline: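 Beta-lactamase reporter under UAS control in HEK293H PPARg-bla cells; compound treatment 17 h at 37C. Read-out: fluorescence intensity after 1 h room-temperature incubation with LiveBLAzer B/G FRET substrate.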

Measured: Potency

O=[N+]([O-])c1c2ccccc2cc2ccccc12
active: [2] 42.9 µM | [4] 15.8 µM | [6] 21.4 µM
inactive: [1] | Aromatase (Homo sapiens) | [3] | [5] | [7]

OC(c1ccc(Cl)cc1)(c1ccc(Cl)cc1)C(Cl)(Cl)Cl
inactive: [1] | [8] | [9] | [5]
active: Aromatase (Homo sapiens) 61.1 µM | [3] 61.1 µM | [10] 15.5 µM

CC(=O)[O-].[Tl+]
active: Aromatase (Homo sapiens) 61.5 µM
inactive: [1] | [9] | [3] | [4] | [5] | [10] | [7] | [11]

CCN(CC)C(=S)[S-].CCN(CC)C(=S)[S-].[Zn+2]
inactive: [4] | [5]
active: [8] 4.86 µM | [12] 54.5 µM [inconclusive] | [9] 42.9 µM | Aromatase (Homo sapiens) 0.096 µM | [3] 0.096 µM | [10] 2.17 µM | [13] 3.82 µM | [11] 0.545 µM

CC(C)(C)c1ccc(CSc2cnn(C(C)(C)C)c(=O)c2Cl)cc1
inactive: [3] | [4] | [5] | [16]
active: [14] 0.0055 µM [inconclusive] | [15] 0.0109 µM | [9] 27.3 µM | Aromatase (Homo sapiens) 61.1 µM | [13] 24.3 µM

Oc1cc(Cl)c(Cl)c(Cl)c1
active: [12] 41.4 µM [activator] | [10] 13.1 µM | [11] 46.5 µM
inactive: [15] | [9] | [4] | [5]

CC(=O)[O-].CC(=O)[O-].[Hg+2]
active: [8] 49 µM | [9] 61.1 µM | Aromatase (Homo sapiens) 2.73 µM | [3] 3.86 µM | [5] 7.7 µM | [10] 0.977 µM | [13] 1.22 µM | [7] 1.38 µM | [11] 1.74 µM
inactive: [4]

COc1ccc(OC)c(CC(C)N)c1 (centres undefined)
not listed: [1] | [8]
inactive: all other assays above

N#CC(Cl)Cl
inactive: [8] | [9] | [4] | [5] | [13] | [7] | [11]

Reference: PubChem BioAssay (Tox21)
